The record followed here is PubChem BioAssay (Tox21).

Values without a mark were called inactive. Records with an inconclusive call do not appear. The source made the active and inactive calls. Unless noted, calls come from the whole dose curve; as a rule, active = well fitted curve in the direction sought with a large enough effect in the repeat runs; inconclusive = weak or mixed curves; inactive = no such curve, though single readings can be large; an effect the other way counts as inactive or inconclusive.

Assay [1] in a line: qHTS assay to identify small molecule agonists of the hypoxia (HIF-1) signaling pathway - cell viability counter screen (AID 1224844; calls by dose curve; note: nearly all actives have a fitted effect of over 50% in size). Put shortly: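 Same wells as the HIF-1 reporter screen; ME-180 cells carrying HRE-bla, 17 hr treatment at 37C; CellTiter-Glo luminescence read after 30 min at room temperature.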
Assay [2] is described as follows: qHTS assay to identify small molecule agonists of H2AX (AID 1224845; active = well fitted activation curve with a large enough effect in the signal ratio in the repeat runs, not every such curve was filed as active; the % refers to the signal ratio). Put shortly:
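Wild-type CHO-K1 cells, plated overnight, exposed 3hr at 37C to 15 concentrations (0.76% DMSO final). Lysed, then HTRF anti-pH2AX (S139) cryptate and anti-H2AX-d2 antibodies, 24 hr room temperature; 665/620 nm emission read.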
In general terms: In qHTS, concentration-response curves come from the screen itself.

A short description of assay [3]: qHTS assay to identify small molecule agonists of the hypoxia (HIF-1) signaling pathway (AID 1224846; active = well fitted activation curve with a large enough effect in the signal ratio in the repeat runs, not every such curve was filed as active; the % refers to the signal ratio). Put shortly: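 In ME-180 cells bearing an HRE-bla construct, 17 h treatment with DMSO-dissolved compounds at 37C was followed by CCF4-AM loading to quantify reporter induction.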
Assay [4] in a line: qHTS RealTime-Glo MT Cell Viability Assay in HepG2 cells - 24 hour (AID 1224867). Note: nearly all actives have a fitted effect of over 50% in size. Put shortly:
(§1)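 qHTS, HepG2, 600 cells/well, RealTime-Glo (NanoLuc + prosubstrate) added with cells; 5 h preincubation; DMSO compound addition; 37 C; luminescence at 0/8/16/24/32/40 h.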

A short description of assay [5]: qHTS RealTime-Glo MT Cell Viability Assay in HEK293 cells - 32 hour (AID 1224868). Note: nearly all actives have a fitted effect of over 50% in size. Note: potency is the fitted concentration of half-maximal effect. Put shortly: (§2)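 Assay medium contained NanoLuc luciferase plus cell-permeant prosubstrate, added with HEK293 cells at 600 cells/well. After 5 h at 37 C/5% CO2 compounds were added; plates stayed at 37 C for 40 h with serial luminescence reads.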
Assay [6] in a line: A CellTox Green Cytotoxicity Assay to monitor cytotoxicity in HEK293 cells - 0 hour (AID 1224869). Note: nearly all actives have a fitted effect of over 50% in size. Put shortly: (§3)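 Homogeneous no-lysis format: HEK293 cell suspension mixed with CellTox Green reagent, seeded, incubated 5 h at 37 C/5% CO2, then dosed by pintool with compound in DMSO.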
A short description of assay [7]: qHTS RealTime-Glo MT Cell Viability Assay in HepG2 cells - 40 hour (AID 1224870). Note: nearly all actives have a fitted effect of over 50% in size. Put shortly:
(§4)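 HepG2 cells (600/well) mixed with RealTime-Glo MT reagent, settled 5 h at 37 C/5% CO2 before compound addition. Nonlytic NanoLuc luminescence from viable-cell prosubstrate reduction read repeatedly during 40 h treatment at 37 C.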

Assay [8] is described as follows: A CellTox Green Cytotoxicity Assay to monitor cytotoxicity in HEK293 cells - 40 hour (AID 1224871). Note: nearly all actives have a fitted effect of over 45% in size. Note: potency is the fitted concentration of half-maximal effect. Put shortly:
as §3

The nature of assay [9]: qHTS RealTime-Glo MT Cell Viability Assay in HepG2 cells - 8 hour (AID 1224873). Note: nearly all actives have a fitted effect of over 55% in size. Put shortly:
as §4

Assay [10] can be described thus: qHTS RealTime-Glo MT Cell Viability Assay in HEK293 cells - 40 hour (AID 1224874). Note: nearly all actives have a fitted effect of over 50% in size. Note: potency is the fitted concentration of half-maximal effect. The following applies: RealTime-Glo luminescence; max response: stronger effect = lower value. Put shortly:
(§5)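 Measured as luminescence from the same continuously cultured HEK293 wells at successive time points (0, 8, 16, 24, 32, 40 h) after compound addition. Reagent present from seeding; dosing at 5 h; incubation 37 C.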

A short description of assay [11]: A CellTox Green Cytotoxicity Assay to monitor cytotoxicity in HEK293 cells - 24 hour (AID 1224875). Note: nearly all actives have a fitted effect of over 45% in size. Put shortly:
as §3

The nature of assay [12]: A CellTox Green Cytotoxicity Assay to monitor cytotoxicity in HepG2 cells - 16 hour (AID 1224876). Note: nearly all actives have a fitted effect of over 45% in size. Put shortly: (§6)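 Fluorescent DNA-binding dye, 600 HepG2 cells/well, 5 h preincubation then compound in DMSO; same plates read at 0–40 h, 37 C.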
The nature of assay [13]: qHTS RealTime-Glo MT Cell Viability Assay in HepG2 cells - 32 hour (AID 1224877). Note: nearly all actives have a fitted effect of over 55% in size. Put shortly: as §1
Assay [14] in a line: A CellTox Green Cytotoxicity Assay to monitor cytotoxicity in HepG2 cells - 24 hour (AID 1224878). Note: nearly all actives have a fitted effect of over 45% in size. Note: potency is the fitted concentration of half-maximal effect. Put shortly:
as §6

A short description of assay [15]: A CellTox Green Cytotoxicity Assay to monitor cytotoxicity in HepG2 cells - 40 hour (AID 1224879). Note: nearly all actives have a fitted effect of over 40% in size. Note: potency is the fitted concentration of half-maximal effect. Put shortly:
as §6

Assay [16] in a line: qHTS RealTime-Glo MT Cell Viability Assay in HEK293 cells - 0 hour (AID 1224880). Put shortly:
as §5

Assay [17] in a line: qHTS RealTime-Glo MT Cell Viability Assay in HEK293 cells - 16 hour (AID 1224872). Note: nearly all actives have a fitted effect of over 50% in size. Note: potency is the fitted concentration of half-maximal effect. Put shortly:
as §2

A short description of assay [18]: qHTS assay to identify small molecule agonists of H2AX - cell viability counter screen (AID 1224847; calls by dose curve; note: top concentration of the series differs between compounds; nearly all actives have a fitted effect of over 30% in size). Put shortly: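 Cells plated first: CHO-K1, 1000 per well in 10% FBS medium, incubated overnight at 37C. Then 15-point compound titration added (final DMSO 0.76%) for 3 hr. Finally CellTiter-Glo added and luminescence read.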
The nature of assay [19]: qHTS assay to identify small molecule antagonists of the estrogen related receptor (ERR) signaling pathway from Tox21 library (AID 1224848). Note: nearly all actives have a fitted effect of over 50% in size. Note: potency is the fitted concentration of half-maximal effect. Put shortly: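 Compounds dissolved in DMSO are pin-transferred onto ERR reporter cells (2,000 per well) that have settled for 6 h at 37 C. Plates then incubate 18 h at 37 C before ONE-Glo luciferase reagent and a luminescence read 30 min later.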

A short description of assay [20]: qHTS assay to identify small molecule agonists of the estrogen related receptor (ERR) signaling pathway from Tox21 library (AID 1224849; calls by dose curve; note: nearly all actives have a fitted effect of over 15% in size). The following applies: ERR reporter cell line, ONE-Glo luciferase, 18 h; at 92.4 µM (top of the series) unless noted. Put shortly:
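Reporter cells (ERR, NTP source) treated with Tox21 10K compounds 18 h, 37 C. Readout: ONE-Glo luminescence, 30 min RT.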
% is set by controls: 0 for no effect and ±100 for the full control effect.

Turning to `CC(=O)c1cccc([N+](=O)[O-])c1`, the Potency result in assay [1], in assay [2], in assay [3], in assay [4], in [5] and in [6] was “inactive” in each case. Moreover, the Potency result in assay [7], in [8], in assay [9], in assay [11], in assay [12] and in assay [13] was “inactive” throughout. Moreover, the Potency result in [14], in [15] and in assay [16] was “inactive” throughout. The max response in assay [10] is 3.17%.
Regarding `CCCCCCCCCCCC(=O)OC[C@@H](O)[C@H]1OC[C@H](OCCO)[C@H]1OCCO`, the Potency result in [1], in assay [2], in [3], in assay [4], in [5] and in assay [7] was “inactive” throughout. In addition, the Potency result in assay [8], in [9], in [11], in [12], in assay [13] and in assay [14] was “inactive” throughout. Also, the Potency entry in assay [15] and in assay [16] was “inactive” throughout. For the same molecule, the max response in assay [10] is -0.559%.
For `CCCCC`, the Potency entry in assay [1], in assay [2], in assay [3], in assay [4], in assay [5] and in [7] was “inactive” in each case. The Potency entry in assay [17], in assay [9], in [12], in [13], in assay [14] and in assay [15] was “inactive” throughout. Besides, the max response in [10] was 0.575%.
As for `CCCCCC[C@@H](O)C/C=C\CCCCCCCC(=O)OC`, the Potency result in [1], in assay [2], in [18], in assay [19], in [4] and in assay [5] was “inactive” each time. Also, the Potency result in assay [6], in assay [7], in [8], in assay [17], in assay [9] and in [11] was “inactive” in each case. In addition, the Potency result in [12], in assay [13], in assay [14], in assay [15] and in assay [16] was “inactive” each time. The activity change, positive = activation in assay [20] was 3.83%. For the same molecule, in assay [10], the max response is 0.122%.
Regarding `Cc1nn(C)c(Oc2ccccc2)c1/C=N/OCc1ccc(C(=O)OC(C)(C)C)cc1`, the Potency result in assay [1], in [2], in assay [3], in assay [4], in assay [6] and in assay [7] was “inactive” in each case. The Potency result in [8], in assay [9], in [11], in [12], in assay [13] and in assay [14] was “inactive” each time. Besides, the Potency entry in [15] and in assay [16] was “inactive” in each case. For the same molecule, the Potency is 4.9 nM (active) in assay [19], 0.0044 µM (active) in assay [5] and 0.0062 µM (active) in [10]. In addition, the activity change, positive = activation in assay [20] is -44.6%.
For the molecule `OC(CN1CCC(Cc2ccc(F)cc2)CC1)c1ccc(Cl)cc1` (centres undefined), the Potency entry in assay [1], in [2], in assay [3] and in [6] was “inactive” in each case. Also, the Potency in assay [5] is 10.7 µM (active); in assay [8], 21.3 µM (active); in [17], 9.52 µM (active); in assay [10], 9.52 µM (active); in assay [14], 21.3 µM (active); in assay [15] it was 23.9 µM (active).
Take `CCOCC(O)COc1ccc(NC(=O)CC[S+](C)C)cc1` (centres undefined): the Potency entry in assay [1], in assay [2], in assay [3], in assay [4], in [5] and in [6] was “inactive” throughout. The Potency result in assay [7], in [8], in [17], in assay [9], in [11] and in assay [13] was “inactive” each time. Besides, the Potency entry in [14] and in assay [15] was “inactive” in each case. Further, in [10], the max response is 1.67%.
For the molecule `CN1Cc2cc(C(=O)N3CCC(C4CCNCC4)CC3)ccc2NC(CC(=O)O)C1=O` (centres undefined), the Potency result in assay [1], in [2], in assay [3], in assay [19], in [4] and in assay [5] was “inactive” in each case. In addition, the Potency result in assay [6], in [7], in assay [17], in [9], in [11] and in assay [12] was “inactive” each time. The Potency entry in [13], in assay [14], in [15] and in [16] was “inactive” in each case. For the same molecule, the activity change, positive = activation in assay [20] is 1.47% [at 42.5 µM]. The max response in [10] is 5.98%.
